Compound activity from PubChem.
aSyn UTR act: Activators working through SNCA 5'UTR binding (MLPCN); alpha-synuclein 5'UTR reporter, activators screen; activity score, % (tested at 7.5 µM), hits read low; actives 7.1% (n = 300,000); in the data active means activity score below about -60%
Large screens that a line does not name were inactive. The list is a sample of the results.

CC1CCN(c2c(NCc3ccc(C(=O)N4CCc5ccccc54)cc3)c(=O)c2=O)CC1	none
CCOC(=O)c1ccc(N2Cc3ccccc3C2=N)cc1	aSyn UTR act -78
Nc1nc(-c2ccc3ccccc3c2)cs1	aSyn UTR act -192.8
Cc1nccc(-c2cc(-c3ccc(Cl)cc3Cl)no2)n1	aSyn UTR act -135
CC(=O)c1cccc(Nc2c3c(nc4ccccc24)CCC3)c1	none
COc1cc(/C=N/n2cnnc2)ccc1OCCSc1ccc(C)cc1	aSyn UTR act -78
COc1ccc(CCN2CC(C(=O)NCCc3ccccc3)CC2=O)cc1OC (stereo unspecified)	aSyn UTR act -97.3
Cc1cnc(NC(=O)C2COc3ccccc3O2)s1 (stereo unspecified)	none
Cc1cc(N(CCO)CCO)ccc1N=Nc1cc(F)ccc1F	aSyn UTR act -137.4
c1ccc(N/N=C(\Cc2nc3ccccc3[nH]2)c2ccccc2)cc1	aSyn UTR act -102
CC(=O)c1cc2c(=O)c3ccccc3oc2nc1C	aSyn UTR act -116.4
O=C(Nc1ccc2c3c(cccc13)CC2)c1ccco1	aSyn UTR act -64.7
NC(=O)c1ccsc1NC(=O)CSc1ccccc1F	aSyn UTR act -119
COc1ccc2nc(NC(=O)Cc3cccs3)sc2c1	aSyn UTR act -132
O=[N+]([O-])c1ccc(O)c(/C=N/Nc2ccccc2Cl)c1	aSyn UTR act -85
Cc1ccc(Nc2ccc([N+](=O)[O-])cn2)cc1Cl	aSyn UTR act -93
Cc1cc(C(=O)Nc2sc3c(c2C#N)CCC(C)C3)cs1 (stereo unspecified)	aSyn UTR act -103.1
Cc1cc(Cl)cc2c(N=Nc3ccccc3C(=O)O)c(O)[nH]c12	aSyn UTR act -68
Cc1c(-c2ccccc2)[nH]n2c(=O)c3c(nc12)CCCC3	aSyn UTR act -166
FC(F)(F)c1cc(-c2ccco2)nc(N2CCN(c3ccccc3)CC2)n1	aSyn UTR act -65
C/C(Cl)=C\Cn1c(O)c(N=NC(N)=S)c2cc(Br)ccc21	none
COc1ccc(NC(=O)Nc2cccc(OC)c2)cc1	aSyn UTR act -134
Nc1nc(CSc2ccccc2)nc(N2CCCCC2)n1	aSyn UTR act -129
CCOC(=O)c1cnc(Nc2nc3ccccc3o2)nc1CSc1nnc(C)s1	aSyn UTR act -86
O=C(c1ccc(Cl)s1)N1CCc2ccccc21	aSyn UTR act -195.2
Cn1ccnc1SCC(=O)c1ccc2ccccc2c1	aSyn UTR act -70.9
CCOC(=O)Nc1ccc2nc3n(c(=O)c2c1)CCCCC3	aSyn UTR act -79
CCCOC(c1ccccc1)(c1ccc(C(F)(F)F)cc1)C(Oc1nc(C)cc(C)n1)C(=O)O (stereo unspecified)	none
Cc1ccc(/C=N/NC(=O)c2c[nH]c3ccccc23)s1	aSyn UTR act -113
CC1CN(C(=O)c2cccc(COc3ccc(Br)cc3)c2)CC(C)O1 (stereo unspecified)	aSyn UTR act -104
COc1cccc(-c2nnc3sc(-c4ccccc4)nn23)c1	aSyn UTR act -69
N#C/C(=N/Nc1ccc([N+](=O)[O-])cc1)C(=N)N1CCCCC1	aSyn UTR act -85.6
COc1cc2c(cc1OC)C(c1ccccc1)N(C(=O)CCl)CC2 (stereo unspecified)	aSyn UTR act -86
COC(=O)c1ccc(N/C=C\C(=O)c2ccc3c(c2)OCO3)cc1	aSyn UTR act -133
Cc1ccc(NC(=O)c2cccc(S(C)(=O)=O)c2)cc1	aSyn UTR act -83
CCn1c(O)c(C=Nc2ccccc2)sc1=O	aSyn UTR act -101.3
Cn1nnnc1SCC(=O)c1ccc2c(c1)OCCO2	aSyn UTR act -66.8
Clc1ccc(-c2cc(CN3CCCCC3)no2)cc1Cl	aSyn UTR act -114.4
Cc1cc(C(=O)N/N=C2\CC(=O)c3ccccc32)c(C)n1-c1ccccc1	aSyn UTR act -112
Cc1ccc(C(=O)Oc2ccc(/C=N/NC(N)=O)cc2)cc1	aSyn UTR act -123.7
COc1ccccc1C(=O)NNC(=O)c1cccc([N+](=O)[O-])c1	aSyn UTR act -62
Cc1occc1-c1nnc(SCC(=O)Nc2ccccn2)o1	aSyn UTR act -114.9
N/C(=N\OC(=O)c1ccc(F)cc1)c1cccc([N+](=O)[O-])c1	aSyn UTR act -110
NC(=O)c1c(NC(=O)c2ccc([N+](=O)[O-])o2)sc2c1CCCC2	none
N#Cc1ccc(-c2cccs2)nc1SCc1cccnc1	none
COc1ccc(CNC(=O)C2COc3ccccc3O2)c(OC)c1 (stereo unspecified)	aSyn UTR act -76
C=CCNS(=O)(=O)c1nc(C)c(Cl)c(C)c1C#N	aSyn UTR act -110
O=C(Nc1nnc(C2CC2)s1)c1ccco1	aSyn UTR act -74.0
O=C(Nc1cccc(S(=O)(=O)N2CCCCC2)c1)c1ccc([N+](=O)[O-])o1	aSyn UTR act -268.3
Cn1c(COc2ccccc2Br)nc2ccccc21	aSyn UTR act -145
CC1CC(C)CN(C(=O)/C=C/c2ccc([N+](=O)[O-])s2)C1 (stereo unspecified)	aSyn UTR act -97
CC(C)(C)c1csc(NC(=O)C2=COCCO2)n1	aSyn UTR act -107.1
CC1Cc2cc(/C=C3/SC(=S)NC3=O)ccc2O1 (stereo unspecified)	aSyn UTR act -106
O=c1oc(Nc2cccc(Cl)c2)nc2ccccc12	aSyn UTR act -84.6
Cc1ccc(-n2ncc3c(SCC(N)=O)ncnc32)cc1C	aSyn UTR act -119
N#C/C(=C/c1ccc(N2CCCCC2)o1)c1cccc(F)c1	aSyn UTR act -333.7
O=C(NC1CCCCC1)c1cc(-c2ccc(O)cc2)on1	aSyn UTR act -152.6
COc1ccc(C(=O)N/N=C/C(=O)c2ccccc2)cc1	aSyn UTR act -133
COc1ccc2c(C(=O)CN3CCSCC3)c[nH]c2c1	aSyn UTR act -63
COc1ccc(/C=N/Nc2cc(C)nc3ccc(OC)cc23)c(OC)c1	none
CC1Cc2cc(S(=O)(=O)NCc3ccccc3)ccc2N1C(=O)C1CC1 (stereo unspecified)	aSyn UTR act -65.2
O=C(Nc1ccc2oc(-c3ccccc3F)nc2c1)c1ccccc1F	aSyn UTR act -188
Cc1nc(Nc2ccccc2)sc1C(=O)c1ccccc1	aSyn UTR act -68
Cc1cccc(NC(=O)C2COc3ccccc3O2)n1 (stereo unspecified)	aSyn UTR act -71
CCCCCCCCCn1ccc(=N)cc1	none
CCN(CC)CCNC(=O)c1ccc(NC(=O)c2ccc(S(=O)(=O)N3CCCCCC3)cc2)cc1	aSyn UTR act -64
CCOC(=O)c1cnn(-c2cc(Oc3ccccc3C)ncn2)c1N	aSyn UTR act -88.4
Cc1ccc(C(=O)N2CCN(S(=O)(=O)c3ccccc3[N+](=O)[O-])C2)cc1	aSyn UTR act -65.3
Cc1cc(NC(=O)C2COc3ccccc3O2)no1 (stereo unspecified)	aSyn UTR act -115
Oc1ccc(-c2nccc(-c3ccc(Cl)cc3)n2)cc1	aSyn UTR act -84.3
COc1ccc(NC(=O)Nc2ccc(F)cc2F)cc1	aSyn UTR act -139
O=C(Nc1nc(-c2cc(F)ccc2F)cs1)C1=COCCO1	aSyn UTR act -62.6
O=[N+]([O-])c1cc(-c2ccc(C(=S)N3CCOCC3)o2)ccc1Cl	aSyn UTR act -72
CCSc1nnc(NC(=O)c2ccccc2)s1	aSyn UTR act -94
c1ccc(-c2noc(CN3CCOCC3)n2)cc1	aSyn UTR act -63
N#Cc1c(NC(=O)c2cccnc2)sc2c1CCC2	aSyn UTR act -149.8
N/C(=N\OC(=O)c1ccco1)c1cccc(Br)c1	aSyn UTR act -249
O=C(Nc1nc(-c2cc(F)ccc2F)cs1)c1ccccn1	aSyn UTR act -115.1
Cc1nc(SCC(=O)c2cccs2)c2oc3ccccc3c2n1	aSyn UTR act -133.8
CCOC(=O)c1cc2cc(OC)ccc2[nH]1	aSyn UTR act -147.2
c1ccc(-c2nc(-c3cccnc3)n[nH]2)cc1	aSyn UTR act -85
c1ccc(SCc2nc(-c3ccccn3)no2)cc1	aSyn UTR act -145.9
O=C(CCc1nnc(-c2ccsc2)o1)N1CCc2c(Cl)cccc2C1	aSyn UTR act -65.3
Cc1ccc(-c2csc(N/N=C/c3ccco3)n2)cc1	aSyn UTR act -232
CN(C)c1ccc(NC(=O)Nc2cccc3ccccc23)cc1	aSyn UTR act -77
